# Source: PubChem (National Center for Advancing Translational Sciences (NCATS))
# Rows were chosen to be rich in hits. Some 7.5% of all compounds tested hit in one or more screens of this group.
# Rab9 prom act: qHTS Assay for Rab9 Promoter Activators; Huh7 Rab9 promoter-luciferase reporter, luminescence, 24 h; Potency, µM (doses to about 9.22 µM), without a hit: at the top dose activation, negative = inhibition, actives largely listed as activators; 2.8% of 320,000 active; AID 485297, 2010; also: % of control where 0% means no effect; nearly all actives have a fitted effect of over 60% in size
#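 Rab9 promoter-driven luciferase in stably transfected Huh7 cells; 1500 cells/well rested 2 h, exposed to compound in DMSO for 24 h at 37 °C, 5% CO2. Luminescence read 10 min after adding luciferase reagent at ambient temperature.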
# FLuc counter: qHTS profiling assay for firefly luciferase inhibitor/activator using purifed enzyme and Km concentrations of substrates (counterscreen for miR-21 project); Luciferin 4-monooxygenase (Photinus pyralis), P08659; purified FLuc, Km substrates, luminescence inhibition; Potency, µM (series often up to 57.5 µM), without a hit: at the highest dose activity change, negative = inhibition, hits mostly inhibitors; 6.9% of 360,000 active; AID 588342, 2011;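 also: plate controls were vehicle for no effect and reference inhibitor for full effect; nearly all actives have a fitted effect of over 55% in size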
# Target sequence (P08659 whole entry, looked up): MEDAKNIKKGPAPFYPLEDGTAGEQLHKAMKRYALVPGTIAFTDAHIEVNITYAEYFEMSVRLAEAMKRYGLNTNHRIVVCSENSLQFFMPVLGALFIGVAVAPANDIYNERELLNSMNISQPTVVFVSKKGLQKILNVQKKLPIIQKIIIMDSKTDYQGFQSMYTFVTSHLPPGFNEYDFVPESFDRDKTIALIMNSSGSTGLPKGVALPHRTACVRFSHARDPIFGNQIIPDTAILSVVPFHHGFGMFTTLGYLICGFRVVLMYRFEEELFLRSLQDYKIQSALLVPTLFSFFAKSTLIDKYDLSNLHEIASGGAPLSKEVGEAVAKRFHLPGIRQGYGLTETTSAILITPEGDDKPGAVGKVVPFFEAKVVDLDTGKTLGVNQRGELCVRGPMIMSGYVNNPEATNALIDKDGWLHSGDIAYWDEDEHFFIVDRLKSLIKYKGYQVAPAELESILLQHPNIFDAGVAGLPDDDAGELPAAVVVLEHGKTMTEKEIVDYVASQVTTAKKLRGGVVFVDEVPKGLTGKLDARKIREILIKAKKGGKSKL
#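 Biochemical qHTS of compounds, final roughly 60 µM downward over six points, against 10 nM purified firefly luciferase using Km concentrations of substrates (10 uM D-luciferin, 10 uM ATP) in Tris acetate pH 7.5 buffer; luminescence output.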
# ELG1 genotox: qHTS screen for small molecules that induce genotoxicity in human embryonic kidney (HEK293T) cells expressing luciferase-tagged ELG1; 1.3% of 330,000 active; HEK293T ELG1-luciferase reporter, luminescence, 16 h; AID 504466, 2011; Potency, µM (series often up to 46 µM), inactives show top-dose activity change, positive = activation, hits mostly activators; also: % of control where 0% means no effect; nearly all actives have a fitted effect of over 60% in size
#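 Cells (2,000/well) expressing the ELG1-luciferase fusion are dosed by pin tool and kept 16 hr at 37 °C, 5% CO2. Signal comes from ONE-Glo luciferase reagent after 30 min at room temperature.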
# SMN2 splice up: qHTS Assay for Enhancers of SMN2 Splice Variant Expression. AID 1458, 2008. Potency, µM (titrated, usually from 46.1 µM), without a hit: at the highest dose activity change, positive = activation, hits mostly activators. 2.8% of 210,000 active. HEK293 SMN2-luciferase splicing reporter, luminescence, 30-36 h; also: % of control where 0% means no effect; nearly all actives have a fitted effect of over 55% in size
#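 qHTS luciferase splicing reporter: luminescence rises when SMN2 exon 7 is included in transfected HEK293 cells. Compound exposure lasted 30-36 h at 37C, with 4.5 mM final sodium butyrate as control, followed by a ONE-Glo read.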
# NPC1 prom act: qHTS Assay for NPC1 Promoter Activators | Huh7 NPC1 promoter luciferase reporter, 24 h | Potency, µM (series often up to 9.22 µM), for the others: at the highest dose activation, hits mostly activators | 2.4% of 320,000 active; also: % of control where 0% means no effect; nearly all actives have a fitted effect of over 60% in size
#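 Luminescence read-out of NPC1 promoter-driven luciferase in stably transfected Huh7 cells; compounds delivered in DMSO and left 24 h at 37C, 5% CO2, qHTS titration format.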
# Luc counter: Counterscreen for Luciferase (Kinase-Glo TM) Inhibition | Luciferin 4-monooxygenase (Photuris pensylvanica), Q27757 | AID 1379, 2008 | 0.28% of 200,000 active | Kinase-Glo luciferase, ATP luminescence, 8 min | Potency, µM (titrated, usually from 38.3 µM), without a hit: at the top dose activity change, negative = inhibition, hits mostly inhibitors; also: % is scaled to controls: 0 for no effect and ±100 for the full control effect; nearly all actives have a fitted effect of over 60% in size
#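 Inhibition of Kinase-Glo luciferase light generation was assessed at 10 uM ATP in pH 7.2 imidazole buffer, with luminescence measured after eight minutes at ambient temperature.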
# An asterisk follows results filed as active; ? = inconclusive; . = not tested or not shown; [ ] = another dose, or the depositor's remark. Calls follow the shape of the dose curve; as a rule, active = well fitted curve in the direction sought with a large enough effect; inconclusive = small, poorly fitted or top-dose-only effect, or another doubt; inactive = no such curve, though single readings can be large; an effect the other way counts as inactive or inconclusive. Potency is read from the fitted curve at half-maximal effect.
SMILES,Rab9 prom act,FLuc counter,ELG1 genotox,SMN2 splice up,NPC1 prom act,Luc counter
CN1C(=O)/C(=C\C=C2/CCCN2C)N(C)C1=S,?,?,?,?,25%,-12%
CCOC(=O)c1c(C)[nH]c(C(=O)N/N=C\c2ccccc2O)c1C,-6%,6.7µM*,?,-78%,-7%,-1%
O=C(CSc1ccc(-c2cccs2)nn1)Nc1cccc(F)c1,.,24µM*,.,.,.,.
Cc1ccc(Sc2c(C)nn(C(=O)COc3ccccc3Br)c2C)cc1,.,-5%,.,-18%,.,.
CC(C)CN(/C=N/c1sc2c(c1C#N)CCCCC2)CC(C)C,16%,-12%,2%,-11%,5%,1%
Nc1nn2c(-c3ccccc3)cc(=O)[nH]c2c1N=Nc1ccc(O)cc1,-1%[1.84 µM],6.7µM*,-11%,-44%,-2%,-12%
COc1ccccc1/C=C1\Oc2cc(OC(=O)N3CCOCC3)ccc2C1=O,14%,11µM*,4%,.,19%,.
Cc1ccc(C)c(CNC(=O)CN2C(=O)CSc3ccc(S(=O)(=O)N(C)C)cc32)c1,.,-16%,.,.,.,.
COc1ccc(-c2cc(C(=O)O)n(Cc3ccccc3)n2)cc1,.,?,.,-9%,.,.
Cc1nc(-n2nc(C)c(Cc3ccc(Cl)cc3)c2C)sc1C(=O)N1CCC(C)CC1,.,-10%,.,.,.,.
O=CN1CCN(C(=O)c2ccc(-c3nc4ccccc4s3)s2)CC1,1.1µM*,11µM*,?,.,1.8µM*,-8%
O=c1c2c(nc3cc(-c4cccc(F)c4)[nH]n13)CCC2,1.1µM*,6µM*,?,8.9µM*,1.6µM*,-22%
O=C(NCCSc1ccccc1)c1ccccc1Cl,3.2µM*,7.6µM*,13µM*,11µM*,2.5µM*,-4%
O=c1c2ccccc2nc(-c2ccco2)n1CCc1ccc(O)cc1,6%,-15%,-15%,.,-5%,.
FC(F)(F)c1cccc(N2CCN(c3ncnc4c3nc3n4CCCC3)CC2)c1,.,7%,.,.,.,.
CC1(c2ccc(NC(=O)c3ccccc3F)cc2)CC1(Cl)Cl (stereo not drawn),2.5µM*,8.5µM*,?,.,3.5µM*,.
COc1ccc2[nH]cc(S(=O)(=O)c3ccc(C)c(C)c3)c(=O)c2c1,.,2%,.,2%,.,.
CSc1ccc(/C=C/c2nc3ccccc3n2S(=O)(=O)c2ccc(Br)cc2)cc1,.,0.043µM*,.,0.5µM*,.,.
CCN(CC)c1ccc(/C=N/Nc2nc3ccccc3[nH]2)cc1,?,6µM*,?,-92%,24%,-3%
CCN(CC)c1ccc(C=Nc2cccnc2Cl)c(O)c1,-5%[1.84 µM],2.4µM*,-1%,.,-6%,.
COc1ccc(-c2cn3cc(C)ccc3n2)cc1F,0.35µM*,0.24µM*,?,0.56µM*,0.35µM*,-20%
Cc1ccc2nc3sc(C(=O)N4CCOCC4)c(N)c3cc2c1,0.11µM*,0.12µM*,?,-73%,0.25µM*,-27%
O=[N+]([O-])c1nn(-c2ccc3c(c2)OCCO3)n(O)c1=NCCCO,2µM*,-19%,4%,18%,?,-2%
CCCC(C(=O)O)n1c(O)c(C=C2N=c3ccccc3=N2)sc1=S (stereo not drawn),3%,?,-1%,.,-2%,.
COC(=O)/C(=C\C(=O)c1ccccc1)Nc1ccc(OC)cc1,4%,?,1%,.,0%,.
SMILES,Rab9 prom act,FLuc counter,ELG1 genotox,SMN2 splice up,NPC1 prom act,Luc counter
Cc1nnsc1C(=O)NNC(=O)c1ccc(C(F)(F)F)cc1,9%,17µM*,5%,.,9%,.
CCc1ccc(-c2cn3nc(C)c(C)nc3n2)cc1,?,0.38µM*,0%,-18%,0.089µM*,-4%
O=C(Nc1cccc(C(=O)N2CCN(c3ccccc3F)CC2)c1)c1nsc2ccccc12,.,3µM*,.,.,.,.
CCSc1ncc(/C=N/Nc2ccc(Cl)cc2)n1C,2.8µM*,3µM*,?,20µM*,1.6µM*,0%
CCN(CC)c1ccc2c(O)cc(=O)oc2c1,1%,12µM*,3%,7%,0%,3%
O=S(=O)(Nc1ccc2c(c1)OCO2)c1ccccc1,1%,4%,3%,-7%,-2%,-3%
O=c1oc2ccccc2cc1-c1cn2cc(Cc3cc(Cl)ccc3Cl)sc2n1,.,0%,.,-2%,.,.
CC(C)c1cc(C(=O)Nc2cc(Cl)ccc2O)no1,1.6µM*,7.6µM*,?,13µM*,2.8µM*,-3%
Cc1cc(NC(=O)CSc2cn(CCNC(=O)c3ccccc3)c3ccccc23)no1,-6%,19µM*,-10%,-22%,-1%,15%
Clc1cnc(N/N=C/c2ccco2)c(Cl)c1,0.79µM*,11µM*,?,5.6µM*,1.4µM*,-17%
CN(C)c1ccc(N=Nc2ccc(S(=O)(=O)O)cc2)c2ccccc12,2%,17µM*,-8%,6%,-1%,-10%
O=C(CSc1nc(O)c(C2CCCCC2)c(=O)[nH]1)NCC1CCCO1 (stereo not drawn),10%,15µM*,2%,2%,-3%,2%
